# Screens: PubChem, several laboratories
# An excerpt weighted towards active compounds, which were near 2.5% of everything screened.
# HIV Env fusion: inhibitors of HIV-1 Env-driven cell-cell fusion, primary screen, HeLa-JRFL effector, CEM21 target cells, luciferase | inhibition, % at 12.3 µM | actives 1.1% (n = 360,000);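 active = mean replicate inhibition score of at least 50 and every replicate individually at or above 50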
# EWS-Fli inh: EWS/Fli-driven NR0B1 reporter inhibitors, primary screen, A673 cells, NR0B1 luciferase, luminescence, MLPCN library | actives 0.67% (n = 350,000) | viability-normalised | inhibition, % at 12.6 µM;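 active = mean inhibition of at least 50% after viability correction, with every replicate also passing that limit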;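 note: firefly luciferase signal divided by Alamar Blue viability fluorescence both relative to DMSO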
# F508del corr: F508del CFTR correction, initial screen, CFBE line, single point. AID 720511, 2013. activity (quench increase), % at 7.58 µM. actives 0.36% (n = 350,000). CFBE cells, YFP halide quenching; stimulated with forskolin plus potentiator P3; % fluorescence drop versus neutral controls;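 active = mean added fluorescence quench of at least 8% versus neutral control, with both replicates also reaching 8%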;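 note: cells transiently co-express mutant CFTR-F508del with the halide-sensitive YFP; corrector assay measuring rescue of mutant channel to the surface after 24 h compound exposure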
# PAX8 inh HTS: inhibitors of PAX8-driven TPO luciferase reporter, primary screen, RMG-I cells, single concentration; SteadyGlo, 24 h; AID 652154, 2013; inhibition, % at 12.6 µM; actives 1.2% (n = 360,000);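 active = mean replicate inhibition at least 60% with every replicate also reaching 60%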;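 note: luciferase light reporting Pax8 driven TPO promoter activity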
# FXN GAA850 act: FXN promoter activators, primary screen, cell-based, luciferase luminescence, HEK293 lucGAA850 | actives 0.56% (n = 360,000) | activation, % at 6 µM | HEK293 lucGAA850 FXN promoter luciferase reporter, 24 h; percent of 10 µM SAHA response;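 active = activation above the average of all compounds screened plus 3 SD, cutoff fixed separately per campaign, cut at about 7.5% in these data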
# A number is an active result; 0 = inactive; ? = inconclusive; - = no result shown; ! = a repeat was not active; [ ] = dose if it differs, or a comment.
SMILES,HIV Env fusion,EWS-Fli inh,F508del corr,PAX8 inh HTS,FXN GAA850 act
C[C@@H]1CCCCO[C@H](CN(C)Cc2ccc(C(F)(F)F)cc2)[C@H](C)CN([C@H](C)CO)C(=O)c2cc(NC(=O)c3ccccc3)ccc2O1,90[16.7 µM],0,0,99,-
O=C(O)[C@H]1[C@H](CO)[C@H]2Cn3c(ccc(-c4ccccc4F)c3=O)[C@H]2N1C(=O)c1cnccn1,-,0,-,-,-
N#C[C@@H]1[C@@H](c2ccccc2)[C@H](CO)N1S(=O)(=O)Cc1ccccc1,-,0,0,0,-
O=C(C[C@@H]1C[C@@H]2c3cc(NC(=O)C4CCC4)ccc3O[C@@H]2[C@@H](CO)O1)NCc1ccc2c(c1)OCO2,79[16.7 µM],0,0,0,-
O=c1cc(CSc2ccc(Cl)cc2)nc(-c2ccccn2)[nH]1,0,0,0,69.5,0
CCCN1C[C@H](C)[C@@H](OC)CN(C)C(=O)c2cc(NC(=O)COC)ccc2OC[C@H]1C,0,0,0,0,-
CCOC(=O)CN(C(=O)CSc1nnnn1C)c1ccccc1,70.7,0,0,0,0
CCC(C(=O)OCC(=O)C1(O)CCC2C3CCC4=CC(=O)CCC4(C)C3C(O)CC21C)C(C)C (centres undefined),0,0,8.2,0,0
Cc1cc2nc(-c3ccc[nH]c3=O)[nH]c2cc1C,0,62.1,0,0,0
C[C@H]1CCCCO[C@H](CN(C)S(=O)(=O)c2ccc(Cl)cc2)[C@@H](C)CN([C@@H](C)CO)C(=O)c2cc(NS(=O)(=O)c3ccccc3)ccc2O1,-,0,0,74.2,-
CCS(=O)(=O)N1[C@H](CO)[C@H](c2ccccc2)[C@@H]1CN(C)Cc1ccccn1,-,-,0,-,-
COc1ccc(S(=O)(=O)Nc2ccc3c(c2)C(=O)N([C@H](C)CO)C[C@@H](C)[C@@H](CN(C)Cc2ccc(C(F)(F)F)cc2)O3)cc1,-,0,9.2,-,-
COc1ccc(OCCC(=O)OCC(=O)Nc2cccc(S(=O)(=O)N3CCOCC3)c2)cc1,0,0,0,0,0
O=C(N(c1ccccn1)c1ccccn1)C12CC3CC(CC(C3)C1)C2,0,0,0,0,0
C[C@@H]1CCCCO[C@H](CN(C)S(=O)(=O)c2ccc(F)cc2)[C@@H](C)CN([C@@H](C)CO)C(=O)c2cc(NS(=O)(=O)c3ccc(Cl)cc3)ccc2O1,0,0,0,?,-
COc1ccc(NC(=O)c2nc(C)c(C3(C)CC(c4ccccc4)=NO3)s2)cc1 (centres undefined),0,55,14,0,0
Cc1ccc(O)c(-c2cc(C(F)(F)C(F)F)nc(-c3ccccc3)n2)c1,-,-,-,-,0
C[C@H]1CN([C@@H](C)CO)C(=O)Cc2cc(NC(=O)Nc3ccc4c(c3)OCO4)ccc2O[C@H]1CN(C)Cc1ccc(-c2ccccc2)cc1,0,0,0,0,-
COc1cccc(C2=CC(c3ccccc3)n3nnnc3N2)c1 (centres undefined),-,0,15.4,-,0
NC(=O)c1cc(Cl)ccc1OCC(=O)NC1CC1,0,0,9.0,-,0
CC(C)NC(=O)Nc1ccc2c(c1)C(=O)N([C@@H](C)CO)C[C@@H](C)[C@H](CN(C)C(=O)Nc1ccc(F)cc1)OCCCC[C@H](C)O2,0,0,0,0,-
Cc1cccc(COCC(CC(C)C)N2CCN(C(=O)c3ccc(C(C)(C)C)cc3)CCC2=O)c1 (centres undefined),60,0,0,0,0
CCCCOc1ccc(/C=C/C(=O)Nc2ccc([N+](=O)[O-])cc2C)cc1,0,-,-,0,0
COc1cc2c(c(OC)c1OC)-c1ccc(SC)c(=O)cc1C(NC(=O)C(F)(F)F)CC2 (centres undefined),0,0,0,87,0
O=C(c1ccccc1)C(CN1CCCCC1)c1ccccc1 (centres undefined),0,69.2,0,68.7,0
SMILES,HIV Env fusion,EWS-Fli inh,F508del corr,PAX8 inh HTS,FXN GAA850 act
Cc1cc(Cl)ccc1OCC(=O)NCCOc1nc(N2CCOCC2)nc(N2CCOCC2)n1,94,-,-,0,0
O=C(c1cc(-c2ccncc2)nc2c(Cl)cccc12)N1CCN(c2ccccc2F)CC1,-,?,13.8,0,0
S=C(NN=Cc1ccc2c(c1)OCO2)NN=Cc1ccc2c(c1)OCO2,0,0,0,0,0
COc1ccc(NC(=O)N(C)C[C@H]2Oc3c(cccc3N(C)C)C(=O)N([C@H](C)CO)C[C@H]2C)cc1,0,0,8.1,0,-
CC(C)NC(=O)N1[C@H](CO)[C@H]2c3ccccc3N(C(=O)Nc3ccccc3)C[C@H]21,-,0,0,0,-
CCCCNC(=O)O[C@H]1C[C@@H]2CCN3C(=O)CCC[C@H]([C@H]1Cc1ccccc1)[C@H]23,56,0,0,0,0
O=C(C[C@@H]1C[C@H]2c3cc(NC(=O)Cc4ccncc4)ccc3O[C@H]2[C@@H](CO)O1)NCc1ccc(-c2ccccc2)cc1,0,0,0,0,-
O=C(N/N=C/c1ccncc1)C1CC1(c1ccccc1)c1ccccc1 (centres undefined),0,0,0,0,0
CCCOC(=O)C1C2C=CC(C3CC23)C1C(=O)OCC(=O)c1ccccc1 (centres undefined),61.9,-,-,-,0
Cc1ccc(NC(=O)C2(C)CCN2Cc2csc3ccccc23)cc1 (centres undefined),?,0,0,0,0
CCO[C@@H]1OC(C(=O)NCc2nc3ccccc3[nH]2)=C[C@H](C(C)(C)C)[C@H]1CCCO,0,53,0,64,0
CCSc1cc(N2CCCC2)nc(-c2ccc(Cl)cc2)n1,0,0,0,0,0
CC(C)CC#Cc1ccc2c(c1)O[C@H](CN(C)Cc1ccncc1)[C@@H](C)CN([C@@H](C)CO)S2(=O)=O,0,0,0,72.6,-
CCCC#Cc1ccc2c(c1)O[C@@H](CN(C)S(=O)(=O)c1cccc(F)c1)[C@@H](C)CN([C@H](C)CO)S2(=O)=O,63.6[16.7 µM],0,0,-,-
C[C@@H](C(=O)Nc1ccc2ccccc2c1)[C@@H]1C[C@@]1(C)[C@@H](NC(=O)c1ccccc1)c1ccccc1,0,0,0,0,0
COC(=O)[C@]1(C)CCC[C@@]2(C)C3CC[C@]4(OC(C)=O)C[C@@]3(CCC21)CC4=O (some centres undefined),0,0,0,0,0
CCN(CC(=O)Nc1c(F)cccc1F)C(=O)c1cc([N+](=O)[O-])ccc1N1CCCCC1,0,0,0,80,0
O=C(NCc1ccccc1)c1cccc(COc2ccc3c(c2)CCC3)c1,0,-,-,0,0
